TEAD-YAP inh = TEAD-YAP interaction inhibition. HEK-TIYL cells, TEAD-Gal4/YAP UAS-luciferase luminescence. inhibition, % at 9.12 µM. 640,000 tested, 1.4% active; in the data active means inhibition above about 32%;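 further: 0% = median of test compound wells and 100% = reference inhibitor wells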
FBW7 act = human FBW7 E3 ligase activation, primary screen. normalized activity (activation), % at 26.1 µM. AID 1259310. 650,000 tested, 0.13% active. AlphaScreen FBW7–phospho-cyclin E peptide binding, activator screen; in the data active means normalized activity above about 1.9%;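 further: purified mutant Fbw7 with reduced substrate affinity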
Target sequence (Q969H0 whole entry, looked up): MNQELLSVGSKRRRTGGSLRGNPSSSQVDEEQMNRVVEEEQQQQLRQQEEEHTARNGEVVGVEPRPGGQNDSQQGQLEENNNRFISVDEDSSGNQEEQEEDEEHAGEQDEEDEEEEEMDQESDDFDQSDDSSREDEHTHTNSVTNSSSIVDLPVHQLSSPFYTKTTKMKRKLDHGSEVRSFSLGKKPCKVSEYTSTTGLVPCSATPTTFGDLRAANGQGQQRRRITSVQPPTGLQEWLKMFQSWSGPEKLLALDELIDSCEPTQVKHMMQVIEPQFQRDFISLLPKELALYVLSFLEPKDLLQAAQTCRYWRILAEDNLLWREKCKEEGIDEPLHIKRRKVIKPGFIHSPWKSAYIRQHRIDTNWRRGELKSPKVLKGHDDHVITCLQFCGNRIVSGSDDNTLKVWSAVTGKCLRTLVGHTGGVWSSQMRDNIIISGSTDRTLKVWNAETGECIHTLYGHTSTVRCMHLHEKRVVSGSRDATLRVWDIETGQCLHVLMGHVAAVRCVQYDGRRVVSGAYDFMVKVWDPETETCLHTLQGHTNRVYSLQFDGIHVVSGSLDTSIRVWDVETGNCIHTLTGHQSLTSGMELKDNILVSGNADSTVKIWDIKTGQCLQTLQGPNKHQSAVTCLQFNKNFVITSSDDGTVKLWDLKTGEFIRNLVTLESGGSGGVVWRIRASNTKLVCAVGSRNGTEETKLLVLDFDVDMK
GPR151 ag = activates the human receptor GPR151. activation, % at 11.2 µM. Q8TDV0. PathHunter beta-arrestin GPR151 cells, luminescence. AID 1508602. 650,000 tested, 1% active; in the data active means activation above about 4.9%;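 further: 0% = median of compound wells and 100% = cells with positive control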
MITF primary = blocks human microphthalmia-associated transcription factor; O75030; AlphaScreen MITF homodimerization, bead proximity signal; inhibition, % at 2.6 µM; 650,000 tested, 0.91% active; in the data active means inhibition above about 50%;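 further: 0% = vehicle wells with protein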
The depositor's hits bear a star; ! = not active in a repeat. Most compounds without a hit are left out; they make up all but 3.5% or so of the library.

SMILES | TEAD-YAP inh | FBW7 act | GPR151 ag | MITF primary
CC1=C(C(=O)Nc2ccc(C)cn2)C(c2ccc(C)cc2)C2=C(CC(C)(C)CC2=O)N1 (stereo not drawn) | 8.1 | 0.0 | 0.5 | 9.9
CN1CCN(c2ncn(-c3ccc(Nc4ncc(F)c(-c5cc(F)cc(N6CCOCC6)c5)n4)cc3)n2)CC1 | 77.2* | 0.0 | 1.4 | -0.3
c1ccc(-c2cc(NCc3ccco3)nc(-c3ccccn3)n2)nc1 | 59.1* | -0.9 | 1.3 | 111.0*
COCCn1c2c(c(=O)[nH]c1=O)C(c1ccccc1OC)C1=C(N2)c2ccccc2C1=O (stereo not drawn) | 5.7 | 0.0 | 0.5 | 7.2
COc1ccc(C(O)c2nccn2C)cc1OC (stereo not drawn) | -3.0 | -0.1 | -0.2 | 2.9
CCN(CC)CCN(C(=O)c1snc(C(N)=O)c1N)C(C)C(=O)NCc1ccccc1 (stereo not drawn) | -3.1 | 0.1 | 0.5 | -1.2
C/C(=N\NC(N)=S)c1ccc(Cl)cc1Cl | 34.3* | 0.1 | 1.3 | 5.7
Cn1c(SCC(N)=O)nnc1-c1cccc([N+](=O)[O-])c1 | -8.0 | 0.0 | -1.3 | -10.1
Cc1ccc(/C=C2\N=C(c3ccc(Cl)c([N+](=O)[O-])c3)OC2=O)cc1 | 2.4 | 0.1 | 2.5 | 8.7
c1cn(-c2ccc(Nc3nc4ncnc(Nc5ccc(N6CCOCC6)cc5)c4[nH]3)cc2)cn1 | 31.3 | -0.3 | -3.5 | -5.0
Cc1cc(C)c(S(=O)(=O)Nc2ccc(F)cc2)cc1C | -1.1 | 0.3 | 0.0 | 10.3
COc1cc(-c2ccc3c(-c4cccc(O)c4)[nH]nc3n2)ccc1O | 18.3 | 0.1 | -0.7 | 7.1
Cc1cccc(OCC(=O)NCc2cccnc2)c1 | 3.9 | 0.1 | 1.8 | -3.4
CC(=O)Nc1ccc(-c2nc3cc(C)ccc3o2)cc1 | -46.5 | 0.1 | -1.4 | -2.4
Cc1ccc2c(c1)C1OCCC1C(c1cccs1)N2 (stereo not drawn) | 41.8* | -0.2 | -0.1 | 0.4
CCCc1cc(=O)[nH]c(-n2nc(C)cc2NC(=O)c2cccc(Cl)c2)n1 | 5.6 | 2.4* | 1.4 | -1.1
CCOC(=O)C1(CC2CC2)CCN(S(=O)(=O)c2cc(Cl)ccc2OC)CC1 | -2.1 | 0.2 | -0.2 | 12.5
C=C1C(c2ccc(C)cc2)=CCc2cc(C)cc(C)c21 | 54.4* | -0.2 | -4.9 | 10.8
O=c1cc(-c2cccs2)oc2ccc(O)cc12 | -12.0 | -0.6 | -3.4 | 7.0
CC(=O)NC(c1cccs1)c1ccc2cccnc2c1O (stereo not drawn) | 91.5* | -0.2 | -2.2 | 70.0*
O=C1CCc2ccc(OCc3cn4ccccc4n3)cc21 | 57.7* | -0.1 | -7.7 | -7.6
c1ccc(Oc2ccc(Nc3nc(Nc4ccncc4)nc4c3ncn4C3CCCCC3)cc2)cc1 | -19.0 | 0.2 | -2.2 | 8.3
O=C(/C=C/Nc1ccccc1F)c1cccs1 | 38.2* | 0.0 | -1.2 | 10.5
CC1(Cc2ccc(F)cc2)C(=O)Nc2ccc(-c3cccnc3)cc21 (stereo not drawn) | 38.2* | 0.2 | -0.1 | 5.7
CS(=O)(=O)c1ccc(-c2ccc3c(c2)CC(CNC(=O)CCc2cccnc2)O3)cc1 (stereo not drawn) | 12.1 | -0.2 | 1.5 | -13.3
SMILES | TEAD-YAP inh | FBW7 act | GPR151 ag | MITF primary
Cc1ccc(C(=O)c2cc([N+](=O)[O-])ccc2N2CCN(C)CC2)cc1 | 50.8* | 0.2 | 0.2 | 18.1
Clc1ccc(Nc2nccn3c(-c4ccoc4)cnc23)cc1 | 39.6* | -0.7 | -2.7 | 12.1
CC(=O)c1cccc(NC(=O)CSc2ccc(-c3ccccn3)nn2)c1 | 4.5 | -2.0 | -4.4 | 46.5
CCN1CCN(CCOc2ccccc2-c2ccccc2)CC1 | 7.2 | -0.2 | -1.8 | 43.8
CC(C(=O)Nc1cccc(Cl)c1)n1cccc1 (stereo not drawn) | 4.9 | -0.1 | 1.5 | 9.4
c1ccc(Nc2nc(NCCN3CCOCC3)c3ncn(-c4ccsc4)c3n2)cc1 | 54.6* | -0.1 | 0.6 | -0.5
COc1ccc(C(C#N)N2CCCCCC2)cc1OC (stereo not drawn) | -1.0 | 2.0* | -1.5 | 14.5
Clc1cccc(-n2ncc3c(N4CCOCC4)ncnc32)c1 | 71.3* | -0.1 | -2.8 | -16.0
COC(=O)c1ccc(Oc2c(F)c(OC)nc(OC)c2F)cc1 | -2.8 | 0.0 | -1.5 | -8.8
Cc1ccc2nc(-c3ccc(NC(=O)c4ccccc4C(=O)O)cc3)sc2c1 | 83.2* | 0.1 | -6.4 | 13.8
c1ccc(-c2cnc3ccc(NCc4ccccn4)nn23)cc1 | 38.9* | -0.1 | 0.0 | -3.7
c1cc(Nc2nc(NCCN3CCOCC3)c3ncn(-c4ccsc4)c3n2)ncn1 | 37.0* | 0.2 | -0.1 | 10.6
Cc1ccc(S(=O)(=O)N(C)c2ccc(C(=O)N3CCCCC3)cc2)cc1 | 12.9 | 0.0 | 1.1 | 3.7
CC1CCCCC1NC(=O)c1cc2sccc2n1C (stereo not drawn) | -4.9 | 0.0 | -0.2 | -5.7
Nc1ncc(Br)cc1S(=O)(=O)NC1CCCCC1 | 3.4 | -0.2 | -0.9 | -2.2
Cc1ccc(NC(=O)CCCCCC2NC(=O)NC2C)cc1 (stereo not drawn) | -10.7 | -1.2 | 0.8 | 98.5*
COc1ccc(-c2cc(=O)c3c(O)cc(O)cc3o2)cc1 | 52.6*! | 0.0 | 0.9 | 13.0
COc1ccc(CCNc2nc(-c3ccc(C(=O)N4CCN(C)CC4)cc3)nc3c2ncn3-c2ccccc2)cc1 | 41.3* | -0.1 | -2.5 | 8.0
O=C(O)c1ccc(-c2nc(-c3ccccc3)c(-c3ccc(C(=O)c4ccccc4)cc3)[nH]2)cc1 | 1.4 | -0.1 | -0.2 | 4.9
COc1cc(CC(=O)N2CCCC2c2nc3ccccc3[nH]2)ccc1O (stereo not drawn) | 0.7 | 0.1 | 0.8 | -0.3
COCCNC(=S)N(C)c1ccc(O)cc1 | -1.8 | -0.2 | 2.3 | -7.4
COc1cc(C2C(C(N)=O)=C(C)Nc3ncnn32)cc(OC)c1OC (stereo not drawn) | 5.8 | 0.0 | 0.7 | -0.7
CC1(C)CC(CC(N)=O)(c2ccccc2)CCO1 (stereo not drawn) | 1.3 | 0.0 | -0.2 | -3.5
CC(C)c1ccccc1C=NCC(=O)O | 10.6 | 2.2* | -1.0 | 12.8
C=CCN1C(=O)/C(=C/c2ccc(OCc3cccc(C(=O)O)c3)cc2)C(=O)NC1=S | 78.8* | -0.2 | -9.8 | -2.4
Cc1n[nH]c(C)c1-c1ccc2cnc(Nc3ccc(-n4cnc(N5CCOCC5)n4)cc3)nc2c1 | 34.5* | -0.3 | 0.5 | 14.7
COc1cc(/C=N/NC(=O)Cn2c(-c3nonc3N)nc3ccccc32)ccc1O | 45.1* | -0.2 | -0.4 | 6.3
Cc1[nH]nc2c1C(c1cc(Br)c(C)s1)C(C#N)=C(N)O2 (stereo not drawn) | 33.3* | -0.1 | -1.5 | 7.8
